From PubChem BioAssay (NCATS)
Results filed as inconclusive are left out. Where a call stands in place of a potency, no number is given. Calls of active or inactive are those of the source. Calls come from the whole dose curve; as a rule, active = well fitted inhibition curve with a large enough effect; inconclusive = small, poorly fitted or top-dose-only effect; inactive = flat fitted curve, though single readings scatter.

Target: Voltage-gated inwardly rectifying potassium channel KCNH2 (Homo sapiens) (UniProt Q12809)
Experiment: qHTS Assay for Small Molecule Inhibitors of the Human hERG Channel Activity (AID 588834);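 note: lower thallium flux fluorescence means stronger hERG block; nearly all actives have a fitted effect of over 50% in size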
Conditions: U2OS BacMam hERG, FluxOR thallium flux fluorescence; series mostly up to 46.1 µM
Summary of the method: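 Blockade is seen as reduced FluxOR thallium-flux fluorescence in U2OS cells expressing hERG from a BacMam construct, in Opti-MEM with 2% FCS. Concentration-response data fitted to the Hill equation for AC50.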
Potency is the fitted concentration of half-maximal effect.

Sequence of Voltage-gated inwardly rectifying potassium channel KCNH2 (Homo sapiens) (Q12809 whole entry, looked up): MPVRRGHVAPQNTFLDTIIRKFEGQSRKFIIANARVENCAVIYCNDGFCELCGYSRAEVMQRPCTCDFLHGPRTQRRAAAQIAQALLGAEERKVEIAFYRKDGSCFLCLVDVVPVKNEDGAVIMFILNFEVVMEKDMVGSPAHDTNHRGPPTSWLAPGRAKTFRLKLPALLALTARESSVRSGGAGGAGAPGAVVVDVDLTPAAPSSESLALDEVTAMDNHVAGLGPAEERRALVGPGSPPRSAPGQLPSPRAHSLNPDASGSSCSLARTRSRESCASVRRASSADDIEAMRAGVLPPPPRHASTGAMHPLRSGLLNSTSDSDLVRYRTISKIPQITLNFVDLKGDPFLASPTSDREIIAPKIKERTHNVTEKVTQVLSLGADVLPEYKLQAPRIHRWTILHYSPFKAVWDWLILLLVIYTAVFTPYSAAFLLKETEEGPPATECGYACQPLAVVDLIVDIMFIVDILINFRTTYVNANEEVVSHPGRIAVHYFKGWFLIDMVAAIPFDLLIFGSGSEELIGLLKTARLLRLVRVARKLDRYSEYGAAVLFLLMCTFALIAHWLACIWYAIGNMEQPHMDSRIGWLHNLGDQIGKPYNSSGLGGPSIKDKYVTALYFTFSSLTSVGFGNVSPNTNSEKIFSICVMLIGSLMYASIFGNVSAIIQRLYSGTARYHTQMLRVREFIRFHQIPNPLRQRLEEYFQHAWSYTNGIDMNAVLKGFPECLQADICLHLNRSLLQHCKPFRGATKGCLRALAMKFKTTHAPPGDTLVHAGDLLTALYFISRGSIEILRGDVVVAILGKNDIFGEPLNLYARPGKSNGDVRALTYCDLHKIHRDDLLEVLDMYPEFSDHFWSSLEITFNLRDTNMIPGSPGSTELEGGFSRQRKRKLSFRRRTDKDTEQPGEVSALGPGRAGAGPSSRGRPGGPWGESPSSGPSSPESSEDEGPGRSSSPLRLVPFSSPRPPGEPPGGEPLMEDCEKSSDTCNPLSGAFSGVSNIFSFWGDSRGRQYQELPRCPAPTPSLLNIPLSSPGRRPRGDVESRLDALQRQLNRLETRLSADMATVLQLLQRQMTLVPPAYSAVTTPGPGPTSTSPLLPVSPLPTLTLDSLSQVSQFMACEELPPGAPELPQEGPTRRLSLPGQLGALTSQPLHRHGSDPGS

With `COc1ccc(OC)c(C(O)CNC(=O)CN)c1` (centres undefined) as the compound, how does the Potency read?
Its Potency is “inactive”.

With `CCN(CCCCOC(=O)c1ccc(OC)c(OC)c1)C(C)Cc1ccc(OC)cc1` (centres undefined) as the compound, how does the Potency read?
Its Potency is 2.24 µM (active).

`COc1cc2c(cc1OC)[C@@H]1CC(=O)[C@@H](CC(C)C)CN1CC2` was tested. Which Potency did it give?
Its Potency is “inactive”.

`C[C@]12C=CC(=O)C=C1[C@@H](F)C[C@@H]1[C@@H]2[C@@H](O)C[C@@]2(C)[C@H]1CC[C@]2(O)C(=O)CO` was tested. Which Potency did it give?
The Potency was “inactive”.

How did the Potency turn out when `CC1=C(C(=O)O)N2C(=O)[C@@H](NC(=O)[C@H](N)c3ccc(O)cc3)[C@H]2SC1` was run?
The Potency was “inactive”.

Which Potency does the source give for `C[C@]12CC[C@H]3[C@@H](CCC4=CC(=O)CC[C@@]43C)[C@@H]1CC[C@@H]2C(=O)CO` here?
The Potency was “inactive”.

Which Potency does the source give for `CCCC(=O)O[C@]1(C(=O)CO)CC[C@H]2[C@@H]3CCC4=CC(=O)CC[C@]4(C)[C@H]3[C@@H](O)C[C@@]21C` here?
The Potency was “inactive”.

For `CC1(C)O[C@@H]2C[C@H]3[C@@H]4C[C@H](F)C5=CC(=O)CC[C@]5(C)[C@H]4[C@@H](O)C[C@]3(C)[C@]2(C(=O)CO)O1`, which Potency is on record?
The Potency was “inactive”.

Which Potency does the source give for `CC(C)C[C@H]1C(=O)N2CCC[C@H]2[C@]2(O)O[C@](NC(=O)[C@@H]3C=C4c5cccc6[nH]c(Br)c(c56)C[C@H]4N(C)C3)(C(C)C)C(=O)N12` here?
Its Potency is “inactive”.

`CC1(C)O[C@@H]2C[C@H]3[C@@H]4C[C@H](F)C5=CC(=O)C=C[C@]5(C)[C@H]4[C@@H](O)C[C@]3(C)[C@]2(C(=O)CO)O1` was tested. Which Potency did it give?
The Potency was “inactive”.

Which Potency does the source give for `CC1(C)O[C@@H]2[C@@H](CO[C@@]3(COS(N)(=O)=O)OC(C)(C)O[C@@H]23)O1` here?
Its Potency is “inactive”.

`COc1cc(/C=C/C(=O)O[C@H]2CC[C@]34C[C@]35CC[C@]3(C)[C@@H]([C@H](C)CCC=C(C)C)CC[C@@]3(C)[C@@H]5CC[C@H]4C2(C)C)ccc1O` was tested. Which Potency did it give?
Its Potency is “inactive”.

With `NCCc1ccn[nH]1` as the compound, how does the Potency read?
Its Potency is “inactive”.

How did the Potency turn out when `CC(=O)CC(c1ccc([N+](=O)[O-])cc1)c1c(O)c2ccccc2oc1=O` (centres undefined) was run?
The Potency was “inactive”.

`C[C@@H]1C[C@H]2[C@@H]3C[C@H](F)C4=CC(=O)C(Cl)=C[C@]4(C)[C@@]3(F)[C@@H](O)C[C@]2(C)[C@@]1(O)C(=O)CO` was tested. Which Potency did it give?
The Potency was “inactive”.

Which Potency does the source give for `CCCCCCCCCCCCCCCCCC(=O)OCC(O)CO` (centres undefined) here?
Its Potency is “inactive”.

`Cc1ccc(O)c2ncccc12` was tested. Which Potency did it give?
The Potency was “inactive”.

Which Potency does the source give for `NC(=O)c1cc[n+](CC2=C(C(=O)[O-])N3C(=O)[C@@H](NC(=O)Cc4cccs4)[C@H]3SC2)cc1` here?
Its Potency is “inactive”.

How did the Potency turn out when `CCCCC(=O)O[C@]1(C(=O)CO)CC[C@H]2[C@@H]3CCC4=CC(=O)CC[C@]4(C)[C@H]3[C@@H](O)C[C@@]21C` was run?
Its Potency is “inactive”.

`CC(=O)[C@H]1CC[C@H]2[C@@H]3C[C@H](C)C4=CC(=O)CC[C@]4(C)[C@H]3[C@@H](O)C[C@]12C` was tested. Which Potency did it give?
Its Potency is “inactive”.

Which Potency does the source give for `CC(=O)OCC(=O)[C@@]1(O)[C@H](C)C[C@H]2[C@@H]3CCC4=CC(=O)C=C[C@]4(C)[C@@]3(F)[C@@H](O)C[C@@]21C` here?
The Potency was “inactive”.

How did the Potency turn out when `CN(C/C=C/c1ccccc1)Cc1cccc2ccccc12` was run?
The Potency was 10 µM (active).

For `CCOC(=O)c1cccc(N)c1`, which Potency is on record?
The Potency was “inactive”.

Which Potency does the source give for `CN1CCCC(CC2c3ccccc3Sc3ccccc32)C1` (centres undefined) here?
Its Potency is 4.47 µM (active).

For `O=C1OC2(c3ccc(O)cc3Oc3cc(O)ccc32)c2ccccc21`, which Potency is on record?
The Potency was 0.631 µM (active).

How did the Potency turn out when `Oc1ccc(Cl)c2cccnc12` was run?
The Potency was “inactive”.

Which Potency does the source give for `OC[C@@H](O)[C@@H](O[C@@H]1O[C@H](CO)[C@H](O)[C@H](O)[C@H]1O)[C@H](O)[C@@H](O)CO` here?
Its Potency is “inactive”.

Which Potency does the source give for `Nc1nc2ncc(CNc3ccc(C(=O)N[C@@H](CCC(=O)O)C(=O)O)cc3)nc2c(=O)[nH]1` here?
The Potency was “inactive”.

For `CC(=O)OCC(=O)[C@@]12OC(C)(C)O[C@@H]1C[C@H]1[C@@H]3C[C@H](F)C4=CC(=O)C=C[C@]4(C)[C@@]3(F)[C@@H](O)C[C@@]12C`, which Potency is on record?
Its Potency is “inactive”.

For `CC[C@@H](CO)NCCN[C@@H](CC)CO`, which Potency is on record?
Its Potency is “inactive”.

For `Cc1cc(N)c2cc(NC(=O)Nc3ccc4nc(C)cc(N)c4c3)ccc2n1`, which Potency is on record?
The Potency was “inactive”.

`NC[C@H]1O[C@H](O[C@H]2[C@H](O[C@@H]3O[C@H](CO)[C@@H](O)[C@H]3O)C(O)[C@H](N)C[C@@H]2N)[C@H](N)[C@@H](O)[C@@H]1O` (some centres undefined) was tested. Which Potency did it give?
The Potency was “inactive”.

With `COc1cccc(OC)c1C(=O)N[C@@H]1C(=O)N2[C@@H]1SC(C)(C)[C@@H]2C(=O)O` as the compound, how does the Potency read?
Its Potency is “inactive”.

Which Potency does the source give for `NC(=O)CC[C@@H]1NC(=O)[C@H](Cc2ccccc2)NC(=O)[C@H](Cc2ccc(O)cc2)NC(=O)CCSSC[C@@H](C(=O)N2CCC[C@H]2C(=O)N[C@@H](CCCN=C(N)N)C(=O)NCC(N)=O)NC(=O)[C@H](CC(N)=O)NC1=O` here?
The Potency was “inactive”.
